Measured values from PubChem BioAssay.

Assay: compound binding in COS7 lysate, probe aLAP1, primary screen, cell lysate, small-molecule microarray (AID 1124);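 further: lysate comes from COS7 cells expressing LAP1 and is applied at 0.3 µg/mL; score merges spot fluorescence near 667 nm with signal-to-noise over triplicate slides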
Conditions: probe aLAP1, fluorescence, higher = more signal

Q: With COCC#Cc1ccc([C@@H]2N[C@H](C(=O)O)CC[C@H]2C)cc1 as the compound, how does the composite z-score read?
A: -0.384

Q: With C#CCCCON=C1[C@H]2CCn3c(=O)n([C@@H](CC)c4ccccc4)c(=O)n3[C@H]2[C@H](O)[C@@H]2O[C@H]12 as the compound, how does the composite z-score read?
A: -0.131

Q: Which composite z-score does the source give for O=C1CCCC=C1C(O)C1CCCCC1 (stereo unspecified) here?
A: -0.607

Q: For C[C@@H](c1ccccc1)N1C(=O)[C@H]2[C@H]3[C@H](O)[C@H](O)CC(=NOC[C@@H](O)COCc4ccco4)[C@H]3CC[C@H]2C1=O, which composite z-score is on record?
A: 0.565

Q: With CCOC(=O)[C@H](CC(C)C)NC(=O)CCC1CC(OC(=O)NCCc2ccc(F)cc2)CC2(CCCC(COC(=O)NCc3cccc4ccccc34)O2)O1 (stereo partly specified) as the compound, how does the composite z-score read?
A: -0.138

Q: For COC(=O)[C@H](C)NC(=O)CCC1CC(OC(=O)NCCc2ccc(F)cc2)CC2(CCCC(COC(=O)NCCc3ccccc3OC)O2)O1 (stereo partly specified), which composite z-score is on record?
A: 0.0635

Q: With CCOC(=O)CCN1C(=O)[C@H]2[C@H]3[C@H](O)[C@H](O)CC(=NOCC(C)C)[C@@H]3CC[C@H]2C1=O as the compound, how does the composite z-score read?
A: -0.412

Q: With CC[C@@H](c1ccccc1)n1c(=O)n2n(c1=O)[C@H]1[C@H](O)[C@@H]3O[C@@H]3C(=NOCc3ccccc3)[C@H]1CC2 as the compound, how does the composite z-score read?
A: -0.502

Q: Which composite z-score does the source give for COc1ccc(O[C@H]2C=C[C@@H](c3ccccc3)O[C@@H]2CON=C(C)CCN2CCCc3nc(C)c(C)cc32)cc1 here?
A: 0.271

Q: With COC(OC)[C@@H](C)[C@H](OC)[C@@H](C)[C@H](OC)c1ccccc1 as the compound, how does the composite z-score read?
A: -0.266

Q: For CC(CCN1CCc2nc(-c3ccccc3)c(-c3ccccc3)cc2C1)=NO[C@@H](C)c1cc(-c2c(C)cc(C)cc2C)no1, which composite z-score is on record?
A: -0.0375

Q: For CO[C@H]1COC(=O)CCC[C@H](C)[C@H](OC)COC(=O)CC=C[C@@H]1C, which composite z-score is on record?
A: -0.219

Q: With COC(=O)[C@H](CCSC)NC(=O)CC=C[C@@H](C)CO as the compound, how does the composite z-score read?
A: -0.226

Q: For C[C@H]1CC[C@@H](C(=O)O)N[C@@H]1c1cccc(N2CCCC2=O)c1, which composite z-score is on record?
A: -0.127

Q: With C#CCCCON=C1C[C@@H](O)[C@@H](O)[C@@H]2[C@@H]3C(=O)N([C@@H](C)c4ccccc4)C(=O)[C@@H]3CC[C@@H]12 as the compound, how does the composite z-score read?
A: 0.0247

Q: For COC(=O)[C@H](C)NC(=O)CCC1CC(OC(=O)NCc2ccc3c(c2)OCO3)CC2(CCCC(COC(=O)NCc3ccccc3)O2)O1 (stereo partly specified), which composite z-score is on record?
A: -0.0296

Q: For CCOC(=O)CCN1C(=O)[C@H]2[C@H]3[C@H](O)[C@H](O)CC(=NNC(=O)OCC)[C@H]3CC[C@H]2C1=O, which composite z-score is on record?
A: -0.0069

Q: For CC(C)(C)N1C(=O)[C@H]2[C@@H]3C(=CC[C@H]2C1=O)C(=O)[C@H]1O[C@H]1[C@H]3O, which composite z-score is on record?
A: -0.058

Q: For O=C1[C@H]2[C@H]3[C@H](O)[C@H](O)CC(=NO[C@@H]4O[C@H](CO)[C@@H](O)[C@H](O)[C@H]4O)[C@@H]3CC[C@H]2C(=O)N1C1CCCCC1, which composite z-score is on record?
A: -0.1

Q: With COc1ccc(COC(=O)NN=C2C[C@@H](O)[C@@H](O)[C@@H]3[C@@H]4C(=O)N([C@@H](C)c5ccccc5)C(=O)[C@@H]4CC[C@@H]23)cc1 as the compound, how does the composite z-score read?
A: 0.131

Q: For COc1ccc(COC(=O)NN=C2C[C@@H](O)[C@@H](O)[C@@H]3[C@@H]4C(=O)N(Cc5ccccc5)C(=O)[C@@H]4CC[C@@H]23)cc1, which composite z-score is on record?
A: -0.23

Q: For CC(C)[C@@H](OCc1ccccc1)[C@H](C)C=NO[C@@H](C)c1cn([C@H](CO)Cc2ccccc2)nn1, which composite z-score is on record?
A: -0.0074

Q: Which composite z-score does the source give for CCOC(=O)[C@H](Cc1ccccc1)NC(=O)CCC1CC(OC(=O)NCc2ccc3c(c2)OCO3)CC2(CCCC(COC(=O)NCCOc3ccccc3)O2)O1 (stereo partly specified) here?
A: -0.252

Q: With COC(=O)[C@H](C)NC(=O)CCC1CC(OC(=O)NCc2ccc3c(c2)OCO3)CC2(CCCC(COC(=O)NCCCN3CCCC3=O)O2)O1 (stereo partly specified) as the compound, how does the composite z-score read?
A: 0.261

Q: For O=C(NN=C1C[C@@H](O)[C@@H](O)[C@@H]2[C@@H]3C(=O)N(Cc4ccc5c(c4)OCO5)C(=O)[C@@H]3CC[C@@H]12)OCc1ccccc1, which composite z-score is on record?
A: 0.0507

Q: Which composite z-score does the source give for CCN1C(=O)[C@H]2[C@H]3[C@H](O)[C@H](O)CC(=NOCC[C@@H]4C=C[C@H](OC(C)=O)[C@@H](COC(C)=O)O4)[C@@H]3CC[C@H]2C1=O here?
A: 0.256

Q: For COC(=O)[C@H](C)NC(=O)CCC1CC(OC(=O)NCc2ccc3c(c2)OCO3)CC2(CCCC(COC(=O)NCCC(C)C)O2)O1 (stereo partly specified), which composite z-score is on record?
A: -0.308

Q: For CO[C@H]1COC(=O)CC=C[C@H](C)[C@H](OC)COC(=O)[C@@H](C)NC(=O)CC=C[C@@H]1C, which composite z-score is on record?
A: -0.0788

Q: With O=C1C=C[C@@H](O)[C@@H]2[C@@H]3C(=O)N(Cc4ccccc4)C(=O)[C@@H]3CC[C@@H]12 as the compound, how does the composite z-score read?
A: -0.139

Q: Which composite z-score does the source give for CCOC(=O)[C@H](Cc1ccccc1)NC(=O)CCC1CC(OC(=O)NCc2ccc3c(c2)OCO3)CC2(CCCC(COC(=O)NCCc3ccc(Cl)cc3)O2)O1 (stereo partly specified) here?
A: 0.0158

Q: With COc1ccc(-c2cnnc(CCCn3ccnc3-c3ccccc3)n2)cc1 as the compound, how does the composite z-score read?
A: 1.08

Q: For CCOC(=O)NN=C1C[C@@H](O)[C@@H](O)[C@@H]2[C@@H]3C(=O)N(c4ccc(F)cc4F)C(=O)[C@@H]3CC[C@H]12, which composite z-score is on record?
A: 0.0173

Q: For C#CCCCON=C1C[C@@H](O)[C@@H](O)[C@@H]2[C@@H]3C(=O)N(CC)C(=O)[C@@H]3CC[C@H]12, which composite z-score is on record?
A: 0.187

Q: Which composite z-score does the source give for C[C@H]1CC[C@@H](C(=O)O)N[C@@H]1c1ccc(C#Cc2ccccc2)cc1 here?
A: 0.707

Q: Which composite z-score does the source give for COC(=O)[C@H](C)NC(=O)CCC1CC(OC(=O)NCc2cccc3ccccc23)CC2(CCCC(COC(=O)NCc3ccccc3)O2)O1 (stereo partly specified) here?
A: -0.206

Q: Which composite z-score does the source give for CC(=O)OC[C@H]1O[C@H](CC=NOC[C@@H](O)[C@H]2O[C@@H]3OC(C)(C)O[C@@H]3[C@H]2O)C=C[C@@H]1OC(C)=O here?
A: 0.79
